The values below come from PubChem BioAssay (EPA / NIEHS).

Test [1] concerns the target mouse Estrogen Receptor alpha (Era), Esr1 (gene 13982) (UniProt P19785). The test is described as follows: NVS_NR_mERa: NovaScreen (NVS) Nuclear Receptor Binding Assay for mouse Estrogen Receptor alpha (Era) (AID 2283378).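 Further: hit means loss of bound radioligand signal relative to DMSO.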 Summed up: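 Filter radiodetection of radioligand displacement from extracted receptor protein, measured 18 h post-dose. Single 25 uM concentration in duplicate initially, with concentration-series follow-up. Binding loss fitted relative to DMSO.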

The target in test [2] is Agonist Androgen Response Element (ARE), AR (gene 367) (UniProt P10275). The test is described as follows: OT_AR_ARELUC_AG_1440: Odyssey Thera (OT) 24-hour CHO-K1 Luciferase Assay for Agonist Androgen Response Element (ARE) (AID 2283379). Summed up: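 CHO-K1 cells carrying an ARE-driven luciferase reporter were exposed to compounds for 24 h. Luminescence was then read after adding a D-luciferin/ATP mix, and activity was scored as a gain in signal over DMSO vehicle.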
Agonist Androgen Response Element (ARE), AR (gene 367), sequence (P10275 whole entry, looked up): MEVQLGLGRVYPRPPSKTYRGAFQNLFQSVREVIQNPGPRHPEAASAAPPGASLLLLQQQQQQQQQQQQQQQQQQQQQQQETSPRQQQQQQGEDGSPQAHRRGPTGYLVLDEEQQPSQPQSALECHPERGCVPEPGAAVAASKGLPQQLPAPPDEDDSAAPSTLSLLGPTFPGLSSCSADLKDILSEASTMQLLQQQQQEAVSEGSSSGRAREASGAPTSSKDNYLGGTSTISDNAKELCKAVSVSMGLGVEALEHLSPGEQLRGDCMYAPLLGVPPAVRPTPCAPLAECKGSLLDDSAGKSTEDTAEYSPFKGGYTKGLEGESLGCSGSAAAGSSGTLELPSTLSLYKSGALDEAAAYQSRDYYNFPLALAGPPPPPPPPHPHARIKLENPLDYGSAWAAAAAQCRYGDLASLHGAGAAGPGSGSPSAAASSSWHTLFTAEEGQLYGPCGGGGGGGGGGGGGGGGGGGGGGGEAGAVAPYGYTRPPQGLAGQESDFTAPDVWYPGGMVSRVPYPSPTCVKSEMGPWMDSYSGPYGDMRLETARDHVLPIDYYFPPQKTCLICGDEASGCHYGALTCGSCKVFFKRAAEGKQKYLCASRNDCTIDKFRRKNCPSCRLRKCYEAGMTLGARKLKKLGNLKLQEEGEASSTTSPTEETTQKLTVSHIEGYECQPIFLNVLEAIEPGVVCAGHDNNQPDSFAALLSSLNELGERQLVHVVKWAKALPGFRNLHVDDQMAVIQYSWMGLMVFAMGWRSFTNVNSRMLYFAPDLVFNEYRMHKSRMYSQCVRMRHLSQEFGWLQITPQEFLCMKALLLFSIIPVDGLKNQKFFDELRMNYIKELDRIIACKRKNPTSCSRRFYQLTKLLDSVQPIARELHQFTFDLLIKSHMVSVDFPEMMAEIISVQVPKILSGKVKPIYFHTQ

Test [3] deals with Estrogen receptor beta (Homo sapiens) (UniProt Q92731). The test is described as follows: OT_ER_ERbERb_1440: Odyssey Thera (OT) 24-hour HEK293T Protein-Complementation Assay for Estrogen Receptor-beta/-beta Homodimer (AID 2283380).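 Further: scored as signal increase over DMSO baseline for both agonists and antagonists.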 Summed up: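 HEK293T cells stably expressing ER beta LBD (aa 310-547) homodimer fragment-complementation reporter, dosed 24 h. Cells formaldehyde-fixed, Draq5-stained; gain in nuclear (agonist) or nuclear plus cytoplasmic (antagonist) fluorescence versus DMSO read by laser scanning cytometry.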
Estrogen receptor beta (Homo sapiens), sequence (Q92731 whole entry, looked up, the tested form may be a part): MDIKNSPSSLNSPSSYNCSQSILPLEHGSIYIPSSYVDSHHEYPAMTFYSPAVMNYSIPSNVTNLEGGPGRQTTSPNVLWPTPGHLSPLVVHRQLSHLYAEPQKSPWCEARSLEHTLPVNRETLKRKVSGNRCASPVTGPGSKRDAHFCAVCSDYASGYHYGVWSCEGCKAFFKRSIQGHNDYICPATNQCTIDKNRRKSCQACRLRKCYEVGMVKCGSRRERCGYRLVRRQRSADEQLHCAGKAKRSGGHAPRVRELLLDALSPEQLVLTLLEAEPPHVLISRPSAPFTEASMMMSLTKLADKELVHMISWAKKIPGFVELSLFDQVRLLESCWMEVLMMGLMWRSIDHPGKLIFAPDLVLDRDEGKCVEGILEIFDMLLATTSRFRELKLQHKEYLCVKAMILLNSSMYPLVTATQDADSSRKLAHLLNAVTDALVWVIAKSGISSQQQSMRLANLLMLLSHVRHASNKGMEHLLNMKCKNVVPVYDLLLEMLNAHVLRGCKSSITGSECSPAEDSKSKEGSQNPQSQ

Test [4] has as its target Estrogen receptor (Homo sapiens) (UniProt P03372). In words: OT_ERa_GFPERaERE_0480: Odyssey Thera (OT) 8-hour HeLa Transcription Induction Assay for Estrogen Receptor (AID 2283381; active means hit-call score of the fitted dose curve at least 0.9, where 1 is the maximum; inactive means score below 0.9). Summed up: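 Fluorescent reporter signal, imaged by microscopy and scored with image-analysis algorithms, was taken 8 h after chemical dosing of HeLa cells; activity was fitted upward relative to DMSO.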

For test [5] the target is unchanged. The test is described as follows: OT_ERa_GFPERaERE_0120: Odyssey Thera (OT) 2-hour HeLa Transcription Induction Assay for Estrogen Receptor (AID 2283382). Summed up:
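HeLa, 384-well, 2 h chemical exposure; GFP reporter induction (ERE), fluorescence microscopy; high content image analysis; positive fitting direction vs DMSO.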

Test [6] addresses Retinoic acid receptor RXR-alpha (Homo sapiens) (UniProt P19793). The test is described as follows: OT_NURR1_NURR1RXRa_0480: Odyssey Thera (OT) 8-hour HEK293T Protein Complementation Assay for Nurr1/retinoid X receptor (RXR) (AID 2283385). Summed up:
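8 h compound exposure, HEK293T; Nurr1/RXRα fragment complementation; fluorescence intensity; positive fitting direction vs DMSO baseline.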

The target is the same in test [7]. The test is described as follows: OT_NURR1_NURR1RXRa_1440: Odyssey Thera (OT) 24-hour HEK293T Protein Complementation Assay for Nurr1/retinoid X receptor (RXR) (AID 2283386). Summed up: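 Interaction of Nurr1 with RXRα brings fused reporter fragments together in human HEK293T cells, restoring a functional reporter. Fluorescence intensity is measured 24 h after chemical treatment, and values are analysed in the positive direction against DMSO.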

For test [8], the target named is Peroxisome proliferator-activated receptor gamma (Homo sapiens) (UniProt P37231). The test is described as follows: OT_PPARg_PPARgSRC1_0480: Odyssey Thera (OT) 8-hour Protein-Complementation Assay for Peroxisome Proliferator-activated Receptor Gamma / SRC-1 Co-activator (AID 2283387).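 Further: nuclear to cytoplasmic split Venus YFP fluorescence ratio reporting PPARg SRC-1 interaction.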 Summed up: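 Split-YFP (IFP1/IFP2) PPARg/SRC-1 reporter, HEK293T, 37 °C, 5% CO2; 8 h compound; formaldehyde fix + Draq5; high-content imaging, N/C ratio, ≥350 cells/image, positive direction vs DMSO.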
Peroxisome proliferator-activated receptor gamma (Homo sapiens), sequence (P37231 whole entry, looked up, the tested form may be a part): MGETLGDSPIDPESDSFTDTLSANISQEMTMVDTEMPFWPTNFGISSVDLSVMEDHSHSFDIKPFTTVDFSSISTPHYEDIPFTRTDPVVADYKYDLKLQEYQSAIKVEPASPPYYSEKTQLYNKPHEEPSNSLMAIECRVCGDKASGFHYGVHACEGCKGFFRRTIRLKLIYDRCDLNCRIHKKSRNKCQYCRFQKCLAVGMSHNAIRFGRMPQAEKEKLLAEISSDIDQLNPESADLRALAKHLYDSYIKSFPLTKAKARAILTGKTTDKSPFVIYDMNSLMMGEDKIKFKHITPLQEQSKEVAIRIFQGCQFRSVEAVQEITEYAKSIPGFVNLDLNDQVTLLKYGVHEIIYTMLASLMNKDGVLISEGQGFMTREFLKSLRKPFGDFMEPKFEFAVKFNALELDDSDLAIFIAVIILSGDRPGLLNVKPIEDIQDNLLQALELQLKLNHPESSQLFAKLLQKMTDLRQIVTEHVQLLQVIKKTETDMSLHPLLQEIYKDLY

Test [9] in a line: CEETOX_H295R_11DCORT: CeeTox H295R High-throughput Steroidogenesis Assay for 11-Deoxycortisol (11DCORT) (AID 2283432; active means hit-call score of the fitted dose curve at least 0.9, where 1 is the maximum; inactive means score below 0.9). The note with it: actives raise or lower the signal. In short, it runs like this:
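Steroidogenesis in human H295R cells: 48 h chemical exposure after forskolin priming, 11-deoxycortisol measured by LC-MS/MS.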

A short description of test [10]: CEETOX_H295R_OHPREG: CeeTox H295R High-throughput Steroidogenesis Assay for OH-Pregnenolone (OHPREG) (AID 2283434; active means hit-call score of the fitted dose curve at least 0.9, where 1 is the maximum; inactive means score below 0.9). Conditions: actives raise or lower the signal. In short, it runs like this: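 H295R cells pre-stimulated 48 h with 10 uM forskolin, then exposed 48 h to chemical in 0.1% DMSO. 17alpha-hydroxypregnenolone in medium quantified by MTBE extraction and HPLC-MS/MS; bidirectional fit versus DMSO, viability checked by MTT.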

Test [11] in a line: CEETOX_H295R_OHPROG: CeeTox H295R High-throughput Steroidogenesis Assay for OH-Progesterone (OHPROG) (AID 2283435; active means hit-call score of the fitted dose curve at least 0.9, where 1 is the maximum; inactive means score below 0.9). The note with it: actives raise or lower the signal. Summed up: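 H295R, 10 uM forskolin prestim 48 h; cmpd in 0.1% DMSO 48 h; medium MTBE-extracted, HPLC-MS/MS for OH-progesterone; 7-pt std curve; bidirectional fit vs DMSO; MTT viability, chemicals diluted until viability >/=70%.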

The nature of test [12]: CEETOX_H295R_ANDR: CeeTox H295R High-throughput Steroidogenesis Assay for Androstenedione (ANDR) (AID 2283436; active means hit-call score of the fitted dose curve at least 0.9, where 1 is the maximum; inactive means score below 0.9). Conditions: actives raise or lower the signal. In short, it runs like this: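 H295R cells, following OECD 456 with minor changes, exposed to chemicals for 48 h. Androstenedione in the medium was quantified by HPLC-MS/MS after MTBE extraction. Fitting was bidirectional versus DMSO; chemicals were diluted until MTT viability was ≥70%.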

A short description of test [13]: CEETOX_H295R_CORTIC: CeeTox H295R High-throughput Steroidogenesis Assay for Corticosterone (CORTIC) (AID 2283437; active means hit-call score of the fitted dose curve at least 0.9, where 1 is the maximum; inactive means score below 0.9;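 further: corticosterone secreted into medium quantified by mass spectrometry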). The note with it: actives raise or lower the signal. In short, it runs like this:
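H295R adrenal cells prestimulated 48 hours with 10 uM forskolin, then exposed 48 hours to chemical in 0.1% DMSO. Corticosterone in medium measured by HPLC-MS/MS after MTBE extraction; MTT viability in the same wells; bidirectional fit versus DMSO.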

The nature of test [14]: CEETOX_H295R_CORTISOL: CeeTox H295R High-throughput Steroidogenesis Assay for Cortisol (AID 2283438; active means hit-call score of the fitted dose curve at least 0.9, where 1 is the maximum; inactive means score below 0.9;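 further: cortisol secreted into medium quantified by LC-MS/MS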). The note with it: actives raise or lower the signal. In short, it runs like this: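 Forskolin 10 uM 48 h prestim → test cmpd in DMSO (0.1% final) 48 h → medium MTBE-extracted → LC-MS/MS cortisol vs 7-pt std curve. Gain/loss of signal fitted vs DMSO. MTT viability in same wells.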

A short description of test [15]: CEETOX_H295R_DOC: CeeTox H295R High-throughput Steroidogenesis Assay for DOC (AID 2283439; active means hit-call score of the fitted dose curve at least 0.9, where 1 is the maximum; inactive means score below 0.9). Conditions: actives raise or lower the signal. In short, it runs like this: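 Readout: 11-deoxycorticosterone in culture medium by reverse-phase C18 HPLC with ESI+ tandem MS after MTBE extraction. Cells: H295R, forskolin-primed (10 uM, 48 h), chemical-treated 48 h; DMSO 0.1% final. Activity fitted bidirectionally versus DMSO.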

Test [16] in a line: CEETOX_H295R_ESTRADIOL: CeeTox H295R High-throughput Steroidogenesis Assay for Estradiol (AID 2283440; active means hit-call score of the fitted dose curve at least 0.9, where 1 is the maximum; inactive means score below 0.9;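 further: estradiol secreted into medium quantified by LC-MS/MS after dansyl derivatisation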). Conditions: actives raise or lower the signal. Summed up: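 Estradiol in spent medium measured by LC-MS/MS after dansyl chloride derivatisation. Forskolin-primed (10 uM, 48 h) human adrenal H295R cells received test chemical 48 h at 0.1% DMSO; concentrations lowered until MTT viability >/=70%.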

The nature of test [17]: CEETOX_H295R_ESTRONE: CeeTox H295R High-throughput Steroidogenesis Assay for Estrone (AID 2283441; active means hit-call score of the fitted dose curve at least 0.9, where 1 is the maximum; inactive means score below 0.9;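 further: estrone secreted into medium measured by LC-MS/MS after dansyl derivatization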). Conditions: actives raise or lower the signal. Summed up:
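H295R cells prestimulated 48 h with 10 uM forskolin, then exposed 48 h to chemicals in 0.1% DMSO final; estrone in medium extracted with MTBE, dansyl-derivatized, quantified by HPLC-MS/MS; bidirectional fitting versus DMSO, viability by MTT.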

The target of test [18] is Bile acid receptor (Homo sapiens) (UniProt Q96RI1). The test is described as follows: OT_FXR_FXRSRC1_0480: Odyssey Thera (OT) 8-hour HEK293T Protein-Complementation Assay for Farnesoid X receptor/SRC-1 Co-activator (AID 2283383). Summed up: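 Human kidney HEK293T cells carried FXR/SRC-1 fragment-complementation constructs. Compounds were added and incubated 8 h. Reporter reassembly upon receptor–co-activator interaction was then quantified by fluorescence, with curves fitted in the positive direction relative to DMSO.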
Bile acid receptor (Homo sapiens), sequence (Q96RI1 whole entry, looked up, the tested form may be a part): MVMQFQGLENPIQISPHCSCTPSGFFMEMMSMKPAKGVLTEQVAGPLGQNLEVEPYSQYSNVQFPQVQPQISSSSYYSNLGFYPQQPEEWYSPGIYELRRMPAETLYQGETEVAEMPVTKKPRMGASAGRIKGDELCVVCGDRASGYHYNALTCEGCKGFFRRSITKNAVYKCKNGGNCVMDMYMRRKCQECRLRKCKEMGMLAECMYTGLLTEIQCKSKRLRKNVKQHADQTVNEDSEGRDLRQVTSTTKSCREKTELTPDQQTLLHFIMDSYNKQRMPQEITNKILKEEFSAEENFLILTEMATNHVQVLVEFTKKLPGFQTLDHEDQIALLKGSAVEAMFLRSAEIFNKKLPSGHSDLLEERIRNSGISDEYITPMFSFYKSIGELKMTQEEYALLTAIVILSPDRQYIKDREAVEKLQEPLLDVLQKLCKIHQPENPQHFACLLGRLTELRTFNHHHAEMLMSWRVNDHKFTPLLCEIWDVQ

The target is the same in test [19]. In words: OT_FXR_FXRSRC1_1440: Odyssey Thera (OT) 24-hour HEK293T Protein-Complementation Assay for Farnesoid X receptor/SRC-1 Co-activator (AID 2283384). Summed up:
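Compounds are applied to human kidney HEK293T cells expressing bait and prey fused to reporter protein fragments; after 24 h, reconstituted reporter fluorescence is measured. Activity is fitted as signal gain over DMSO.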

The target of test [20] is Peroxisome proliferator-activated receptor gamma (Homo sapiens) (UniProt P37231). The test is described as follows: OT_PPARg_PPARgSRC1_1440: Odyssey Thera (OT) 24-hour Protein-Complementation Assay for Peroxisome Proliferator-activated Receptor Gamma/ SRC-1 Co-activator (AID 2283388).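 Further: nuclear to cytoplasmic ratio of reconstituted Venus YFP fluorescence in fixed imaged cells.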 In short, it runs like this:
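Readout is the 488 nm N/C fluorescence ratio from fixed, Draq5-stained HEK293T cells after 24 h compound exposure. Cells carried transiently transfected PPARg and SRC-1 fused to Venus fragments, transfected 48 h before treatment.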

Each structure is given as a SMILES string. Inconclusive results are not listed. Some compounds were tested as several samples or in several runs, with calls that do not always agree. The source made the active and inactive calls. How the source made its calls, unless noted: active means hit-call score of the fitted dose curve at least 0.9, where 1 is the maximum; inconclusive means response in the unintended direction; inactive means score below 0.9.

Retinoic acid receptor RXR-alpha (Homo sapiens), sequence (P19793 whole entry, looked up, the tested form may be a part): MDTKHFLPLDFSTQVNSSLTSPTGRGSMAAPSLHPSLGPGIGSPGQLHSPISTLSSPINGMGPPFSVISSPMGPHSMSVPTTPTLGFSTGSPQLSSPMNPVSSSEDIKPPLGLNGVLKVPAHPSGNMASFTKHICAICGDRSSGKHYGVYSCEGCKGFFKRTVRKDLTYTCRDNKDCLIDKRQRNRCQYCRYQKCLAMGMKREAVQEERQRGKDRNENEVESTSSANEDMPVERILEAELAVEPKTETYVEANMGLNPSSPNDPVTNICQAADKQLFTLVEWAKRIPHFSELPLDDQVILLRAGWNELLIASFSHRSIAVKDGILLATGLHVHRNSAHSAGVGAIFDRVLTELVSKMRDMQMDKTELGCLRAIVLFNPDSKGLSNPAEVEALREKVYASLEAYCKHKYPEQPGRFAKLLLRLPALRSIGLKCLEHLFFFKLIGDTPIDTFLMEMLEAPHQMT
mouse Estrogen Receptor alpha (Era), Esr1 (gene 13982), sequence (P19785 whole entry, looked up): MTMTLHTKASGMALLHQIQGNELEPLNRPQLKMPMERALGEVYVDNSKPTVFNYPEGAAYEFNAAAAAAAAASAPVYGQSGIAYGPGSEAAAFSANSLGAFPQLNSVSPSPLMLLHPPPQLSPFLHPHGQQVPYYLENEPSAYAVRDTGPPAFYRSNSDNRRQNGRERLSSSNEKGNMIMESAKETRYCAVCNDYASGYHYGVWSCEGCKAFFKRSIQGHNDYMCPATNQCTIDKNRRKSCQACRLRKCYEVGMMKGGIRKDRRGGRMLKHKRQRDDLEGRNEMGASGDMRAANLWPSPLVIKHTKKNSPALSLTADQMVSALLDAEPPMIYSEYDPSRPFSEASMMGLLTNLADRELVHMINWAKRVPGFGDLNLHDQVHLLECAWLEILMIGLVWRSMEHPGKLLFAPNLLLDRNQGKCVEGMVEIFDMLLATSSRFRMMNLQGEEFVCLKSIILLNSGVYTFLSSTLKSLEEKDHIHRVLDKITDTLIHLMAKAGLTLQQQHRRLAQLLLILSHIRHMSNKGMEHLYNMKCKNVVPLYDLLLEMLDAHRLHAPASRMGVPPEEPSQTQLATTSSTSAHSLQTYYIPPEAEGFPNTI
Estrogen receptor (Homo sapiens), sequence (P03372 whole entry, looked up): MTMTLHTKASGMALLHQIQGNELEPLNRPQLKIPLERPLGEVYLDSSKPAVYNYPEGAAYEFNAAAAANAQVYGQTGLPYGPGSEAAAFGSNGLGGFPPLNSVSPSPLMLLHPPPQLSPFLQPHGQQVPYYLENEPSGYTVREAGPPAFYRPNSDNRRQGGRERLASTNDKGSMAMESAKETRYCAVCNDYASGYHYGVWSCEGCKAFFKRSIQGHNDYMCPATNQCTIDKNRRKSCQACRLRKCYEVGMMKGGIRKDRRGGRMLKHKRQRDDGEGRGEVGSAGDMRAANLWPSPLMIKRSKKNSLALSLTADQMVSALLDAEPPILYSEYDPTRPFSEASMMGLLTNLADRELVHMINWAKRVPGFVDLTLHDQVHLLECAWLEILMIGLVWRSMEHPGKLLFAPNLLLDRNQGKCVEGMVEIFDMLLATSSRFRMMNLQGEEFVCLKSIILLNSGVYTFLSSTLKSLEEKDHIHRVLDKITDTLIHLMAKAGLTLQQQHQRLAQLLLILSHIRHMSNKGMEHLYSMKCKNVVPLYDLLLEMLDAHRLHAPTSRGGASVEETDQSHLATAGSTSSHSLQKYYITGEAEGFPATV

On to `CCCCC(CC)C(=O)OCCOCCOCCOC(=O)C(CC)CCCC` (configuration not stated), for which the result in [1], in [2], in test [3], in test [4], in [5] and in test [6] was inactive. Also, the molecule was classed as inactive in test [7], in [8], in [9], in test [10], in [11] and in [12]. The call in [13], in test [14], in test [15], in test [16] and in test [17] was inactive.

On to `CCCCCCCCCC`, for which the molecule was called inactive in [3], in [4], in [5], in [18], in test [19] and in [6]. Also, the result in test [7] and in test [8] was inactive.

Broadly, the AC50 is the concentration giving half of the maximal activity seen. On to `CCCC(CCC)C(=O)O`, for which the molecule was classed as inactive in test [1], in [4], in test [5], in test [6], in [7] and in test [8]. Moreover, the AC50 in [6] was 90.4 µM (active).

For `c1ccc2cc3ccccc3cc2c1`, the molecule was classed as inactive in test [3], in [4], in [5], in test [18], in [19] and in test [6]. In addition, the result in test [8] and in [20] was inactive. Also, the AC50 in test [7] is 72.7 µM (active).

For the molecule `CCN(CC)C(=S)SSC(=S)N(CC)CC`, the outcome in [2], in test [3], in test [18], in test [19], in test [8] and in test [20] was inactive. For the same molecule, the call in [9], in test [10], in test [11], in test [12], in test [13] and in [14] was inactive. Further, the molecule was classed as inactive in test [15], in [16] and in test [17]. Also, the AC50 in test [4] is 92.5 µM (active); in [5], 77.7 µM (active).

For `CCc1ccc(O)c(C(C)(C)C)c1`, the outcome in [1], in test [3], in [4], in test [5] and in test [8] was inactive.

Take `O=C(O)c1cccc(C[C@@H]2COc3ccc(OCc4nc5cc(F)ccc5s4)cc3[C@@H]2O)c1`: the call in [1], in test [3], in test [4], in test [5], in [6] and in test [7] was inactive.

Regarding `OCc1ccccc1`, the molecule was called inactive in test [2], in [3], in [4], in [5], in test [6] and in test [7]. The molecule was classed as inactive in test [8] and in test [20].
